Experiment [1] has as its target Rap guanine nucleotide exchange factor 3 (Homo sapiens) (UniProt O95398). Description: Confirmatory qHTS for agonist of cAMP-regulated guanine nucleotide exchange factor 3 (EPAC1) (AID 1645881).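 Further: EPAC1 catalysed release of BODIPY-GDP from Rap1B seen as fluorescence loss; 100% = effect of cAMP agonist control; nearly all actives have a fitted effect of over 75% in size.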 On the technique in general: Quantitative high-throughput screening tests each substance at several concentrations.
The target in experiment [2] is Rap guanine nucleotide exchange factor 4 (Homo sapiens) (UniProt Q8WZA2). Nature of the experiment: Confirmatory qHTS for agonist of cAMP-regulated guanine nucleotide exchange factor 4 (EPAC2) (AID 1645884).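 Further: nucleotide exchange releases bodipy-GDP from Rap1 and this lowers its fluorescence; on the % scale 0 is the no-effect control and ±100 the full control effect; nearly all actives have a fitted effect of over 65% in size.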
Chain of Rap guanine nucleotide exchange factor 4 (Homo sapiens) (Q8WZA2 whole entry, looked up): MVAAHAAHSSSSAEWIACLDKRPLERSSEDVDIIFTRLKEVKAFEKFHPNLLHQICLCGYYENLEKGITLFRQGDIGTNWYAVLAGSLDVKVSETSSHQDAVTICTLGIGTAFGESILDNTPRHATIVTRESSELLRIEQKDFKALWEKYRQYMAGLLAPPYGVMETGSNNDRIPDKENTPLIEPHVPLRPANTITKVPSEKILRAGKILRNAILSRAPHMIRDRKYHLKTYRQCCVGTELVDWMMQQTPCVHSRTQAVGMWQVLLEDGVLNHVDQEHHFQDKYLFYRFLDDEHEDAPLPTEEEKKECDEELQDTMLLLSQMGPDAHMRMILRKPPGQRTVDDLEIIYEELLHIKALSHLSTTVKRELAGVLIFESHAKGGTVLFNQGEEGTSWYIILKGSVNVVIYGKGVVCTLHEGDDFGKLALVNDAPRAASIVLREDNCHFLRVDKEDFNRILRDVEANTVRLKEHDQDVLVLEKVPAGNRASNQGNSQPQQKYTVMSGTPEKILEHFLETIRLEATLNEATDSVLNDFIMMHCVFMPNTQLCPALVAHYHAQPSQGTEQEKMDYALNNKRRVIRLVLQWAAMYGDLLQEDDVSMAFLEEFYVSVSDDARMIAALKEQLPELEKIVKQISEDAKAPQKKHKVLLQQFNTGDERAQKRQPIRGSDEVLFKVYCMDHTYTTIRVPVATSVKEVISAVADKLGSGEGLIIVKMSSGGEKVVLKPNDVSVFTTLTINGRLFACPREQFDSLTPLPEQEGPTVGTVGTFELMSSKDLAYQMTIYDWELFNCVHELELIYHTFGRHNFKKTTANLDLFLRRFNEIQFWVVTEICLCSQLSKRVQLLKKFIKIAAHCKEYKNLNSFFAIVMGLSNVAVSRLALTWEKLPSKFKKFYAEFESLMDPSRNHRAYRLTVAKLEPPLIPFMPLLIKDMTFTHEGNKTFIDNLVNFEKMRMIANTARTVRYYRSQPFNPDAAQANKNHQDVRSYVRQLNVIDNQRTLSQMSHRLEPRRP
The target is the same in experiment [3]. Nature of the experiment: Confirmatory qHTS for antagonist of cAMP-regulated guanine nucleotide exchange factor 4 (EPAC2) (AID 1645885). Further: nearly all actives have a fitted effect of over 25% in size. Further: potency means the concentration at half of the fitted maximal effect. On activity change, negative = inhibition: on the % scale 0 is the no-effect control and ±100 the full control effect.
In experiment [4] the target is Rap guanine nucleotide exchange factor 3 (Homo sapiens) (UniProt O95398). Description: Counterscreen qHTS for antagonist of cAMP-regulated guanine nucleotide exchange factor 3 (EPAC1) (AID 1645888).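 Further: fluorescence loss as bound BODIPY-GDP is released from Rap1B; % of control where 0% means no effect.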 A digest of the protocol:
(§1)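 Rap1B–BODIPY-GDP (250 nM) with 50 uM GDP; compounds pin-transferred to 9.74 nM–152 uM final (activator) or from 7.32 nM upwards (inhibitor). Fluorescence Ex/Em 480/540 nm read at 5 and 30 min, then after adding cAMP or buffer, at room temperature.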
For orientation: A counterscreen serves to expose hits that act by an unwanted route or on another target.

For experiment [5] the target is unchanged. Description: Counterscreen qHTS for agonist of cAMP-regulated guanine nucleotide exchange factor 3 (EPAC1) (AID 1645889). Further: % of control where 0% means no effect; nearly all actives have a fitted effect of over 40% in size. A digest of the protocol:
as §1

Inconclusive results are not listed. A number with no mark means an inactive call. Calls of active or inactive are those of the source. The call rests on the fitted dose curve; in most records, active means well fitted curve in the direction sought with a large enough effect; inconclusive means small, poorly fitted or top-dose-only effect, or another doubt; inactive means no such curve, though single readings can be large; an effect the other way counts as inactive or inconclusive.

Chain of Rap guanine nucleotide exchange factor 3 (Homo sapiens) (O95398 whole entry, looked up): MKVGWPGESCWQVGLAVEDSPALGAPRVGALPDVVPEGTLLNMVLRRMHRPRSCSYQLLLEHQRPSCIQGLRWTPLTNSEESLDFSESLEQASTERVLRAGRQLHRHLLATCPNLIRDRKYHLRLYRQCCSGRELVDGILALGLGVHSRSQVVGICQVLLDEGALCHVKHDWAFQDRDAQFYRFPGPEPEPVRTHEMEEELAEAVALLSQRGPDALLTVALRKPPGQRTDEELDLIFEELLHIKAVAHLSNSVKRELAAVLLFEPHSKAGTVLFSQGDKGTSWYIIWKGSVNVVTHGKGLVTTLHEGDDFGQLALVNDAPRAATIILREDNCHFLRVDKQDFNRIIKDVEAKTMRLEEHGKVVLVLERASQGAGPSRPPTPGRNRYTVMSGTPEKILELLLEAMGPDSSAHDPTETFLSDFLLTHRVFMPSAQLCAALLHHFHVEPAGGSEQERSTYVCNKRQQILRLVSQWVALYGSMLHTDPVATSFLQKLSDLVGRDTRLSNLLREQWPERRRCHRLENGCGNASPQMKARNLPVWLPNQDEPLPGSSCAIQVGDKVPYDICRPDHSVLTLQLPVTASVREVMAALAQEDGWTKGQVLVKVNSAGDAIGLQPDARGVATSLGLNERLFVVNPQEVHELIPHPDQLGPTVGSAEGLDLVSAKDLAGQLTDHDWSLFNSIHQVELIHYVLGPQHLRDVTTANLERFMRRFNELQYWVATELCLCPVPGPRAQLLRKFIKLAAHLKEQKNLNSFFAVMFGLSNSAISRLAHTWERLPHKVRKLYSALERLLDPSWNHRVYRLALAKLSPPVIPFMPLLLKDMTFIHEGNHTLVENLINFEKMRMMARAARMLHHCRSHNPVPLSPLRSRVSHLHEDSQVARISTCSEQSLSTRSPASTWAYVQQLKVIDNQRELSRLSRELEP

With `O=[N+]([O-])CC(c1ccccc1)c1c[nH]c2ccccc12` (stereo not given), the Potency entry in experiment [1], in experiment [2], in experiment [4] and in experiment [5] was “inactive” each time. In addition, in experiment [3], the Potency is 21.3 µM (active).

As for `COc1cc(O)c(C=NN2C(=O)CSC2=S)c(OC)c1`, the Potency entry in experiment [1], in experiment [2], in experiment [3], in experiment [4] and in experiment [5] was “inactive” in each case.

With `CCc1ccc(N=C2NC(=O)/C(=C/c3cc(Br)c(OCC(=O)O)c(OC)c3)S2)cc1`, the Potency result in experiment [1] and in experiment [3] was “inactive” each time. Moreover, the activation in experiment [2] is -6.04% [at 17.1 µM, percent relative to cAMP agonist control]; in experiment [5], 15.5% [at 30.8 µM]. Also, in experiment [4], the activity change, negative = inhibition was -19.5% [at 30.8 µM].

With `CCCc1nc2c(Cl)cc(C(F)(F)F)cn2c1Cc1ccc(OC)cc1C`, the Potency result in experiment [1] and in experiment [3] was “inactive” each time. Besides, the activation was 5.33% [at 17.1 µM, percent relative to cAMP agonist control] in experiment [2] and 14.3% [at 30.8 µM] in experiment [5]. In addition, the activity change, negative = inhibition in experiment [4] was -8.15% [at 30.8 µM].

`O=C(O)C(Cc1c[nH]c2ccccc12)NS(=O)(=O)c1ccc(Cl)c(C(F)(F)F)c1` (stereo not given): the Potency result in experiment [1] and in experiment [3] was “inactive” each time. Moreover, the activation in experiment [2] is -2.68% [at 17.1 µM, percent relative to cAMP agonist control]; in experiment [5], 21.8% [at 30.8 µM]. Moreover, the activity change, negative = inhibition in experiment [4] is -4.37% [at 30.8 µM].

With `C/C=C/c1cc(OC)c2c(c1)[C@H](C)[C@@H](c1ccc(O)c(OC)c1)O2`, the Potency entry in experiment [1], in experiment [2], in experiment [3], in experiment [4] and in experiment [5] was “inactive” in each case.

For the compound `COc1ccc2oc(C(=O)Nc3ccc(N4CCOCC4)cc3)c(C)c2c1`, the Potency entry in experiment [1] and in experiment [3] was “inactive” throughout. Also, the activation is -0.0841% [at 17.1 µM, percent relative to cAMP agonist control] in experiment [2] and 8.1% [at 30.8 µM] in experiment [5]. The activity change, negative = inhibition in experiment [4] was 7.62% [at 30.8 µM].

`COc1ccc(-c2csc(C(C)(O)c3ccccc3)n2)cc1` (stereo not given): the Potency result in experiment [1] and in experiment [3] was “inactive” in each case. For the same compound, the activation in experiment [2] is 5.7% [at 17.1 µM, percent relative to cAMP agonist control]; in experiment [5], 23.4% [at 30.8 µM]. Further, in experiment [4], the activity change, negative = inhibition was 8.72% [at 30.8 µM].

Take `Cc1cc(-c2ccc(C(C)C)c(S(=O)(=O)N3CCC(C)CC3)c2)on1`: the Potency result in experiment [1] and in experiment [3] was “inactive” in each case. For the same compound, the activation in experiment [2] was 8.04% [at 17.1 µM, percent relative to cAMP agonist control]; in experiment [5], 0.648% [at 30.8 µM]. Also, in experiment [4], the activity change, negative = inhibition was -17.5% [at 30.8 µM].

In the case of `COc1ccc(C2CC(=O)C3=C(C2)NC(C)=C(C#N)C3c2ccc(N(C)C)cc2)cc1` (stereo not given), the Potency entry in experiment [1] and in experiment [3] was “inactive” in each case. Besides, the activation in experiment [2] was 6.82% [at 17.1 µM, percent relative to cAMP agonist control]; in experiment [5], 20% [at 30.8 µM]. For the same compound, the activity change, negative = inhibition in experiment [4] is 0.0712% [at 30.8 µM].

As for `Oc1cccc(-c2nc3ncccn3c2Nc2cccc(C(F)(F)F)c2)c1`, the Potency entry in experiment [1], in experiment [2], in experiment [3], in experiment [4] and in experiment [5] was “inactive” throughout.

Turning to `CN(CC(=O)Nc1cccc(F)c1)C(=O)c1cccc(-n2cccc2)c1`, the Potency result in experiment [1] and in experiment [3] was “inactive” throughout. Besides, the activation is 6.22% [at 17.1 µM, percent relative to cAMP agonist control] in experiment [2] and 14.1% [at 30.8 µM] in experiment [5]. For the same compound, the activity change, negative = inhibition in experiment [4] is -8.31% [at 30.8 µM].

Turning to `C=CCN1C(=O)/C(=C/c2ccc(OCC(=O)O)cc2)S/C1=N/c1nccs1`, the Potency result in experiment [1] and in experiment [3] was “inactive” each time. The activation in experiment [2] was 0% [at 17.1 µM, percent relative to cAMP agonist control]; in experiment [5], 14.3% [at 30.8 µM]. For the same compound, the activity change, negative = inhibition in experiment [4] was -1.64% [at 30.8 µM].

With `CCC(=O)N(CCC(c1ccccc1)c1ccc2c(c1)OCO2)Cc1ccc(OC(C)C)cc1` (stereo not given), the Potency entry in experiment [1], in experiment [2], in experiment [3], in experiment [4] and in experiment [5] was “inactive” throughout.

Regarding `COc1ccccc1-n1c(C)c(C(=O)O)c2cc(OC)c3ccccc3c21`, the Potency result in experiment [1], in experiment [2], in experiment [4] and in experiment [5] was “inactive” throughout. The Potency in experiment [3] was 47.8 µM (active).

Regarding `O=C1NC[C@H](Cc2ccc(O)cc2)N(C[C@@H]2CCCN2C[C@H](Cc2ccc(O)cc2)N2C[C@H](Cc3ccccc3)N(CC3CCCCC3)C(=O)C2=O)C1=O`, the Potency result in experiment [1] and in experiment [3] was “inactive” throughout. The activation is -4.51% [at 17.1 µM, percent relative to cAMP agonist control] in experiment [2] and 17.8% [at 30.8 µM] in experiment [5]. Also, the activity change, negative = inhibition in experiment [4] was -13.5% [at 30.8 µM].

With `O=C(c1ccc(O)c(Br)c1)c1cc(Br)ccc1O`, the Potency result in experiment [1] and in experiment [3] was “inactive” throughout. Also, the activation is 3.68% [at 17.1 µM, percent relative to cAMP agonist control] in experiment [2] and 26.8% [at 30.8 µM] in experiment [5]. The activity change, negative = inhibition in experiment [4] is -2.96% [at 30.8 µM].

As to `CC(=O)/C(=N/Nc1ccccc1)Sc1nnc(CCc2ccccc2)n1-c1ccccc1`, the Potency entry in experiment [1], in experiment [2], in experiment [3], in experiment [4] and in experiment [5] was “inactive” each time.

For the compound `CCCc1nc2c(=O)n(C)c(=O)nc-2n(C)n1`, the Potency entry in experiment [1], in experiment [2], in experiment [3], in experiment [4] and in experiment [5] was “inactive” throughout.

Source of the values: PubChem BioAssay (NCATS).
